HCV inh: qHTS Assay for Inhibitors of Hepatitis C Virus (HCV). Huh7.5.1 HCVcc-Cre infection, luciferase reporter, 44 h. Potency, µM (titrated, usually from 41.8 µM), hits mostly inhibitors. 340,000 tested, 3.4% active. AID 651820, 2012; active = well fitted inhibition curve with a large enough effect; inconclusive = small, poorly fitted or top-dose-only effect, or another doubt; inactive = no such curve, though single readings can be large or run the other way
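Reporter virus HCVcc-Cre (~0.5 moi) infects cells exposed to compound; seeding density 1,000 cells/well with 4 h settling beforehand. Luminescence, 15 sec read, taken 44 h post-infection following a 15 min RT substrate incubation.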
FMDV antiviral: High Throughput Screening for Foot and Mouth Disease Virus Antivirals. FMDV antiviral cell-based qHTS. 410,000 tested, 1.2% active. Potency, µM (doses to about 57.9 µM), most hits filed as inhibitors; calls by dose curve; tested in HEK293T cells; also: read-out not given here; nearly all actives have a fitted effect of over 45% in size
HCMV antiviral: qHTS Assay for inhibitors of the human cytomegalovirus (HCMV) | HFF cells, HCMV-luciferase reporter, 72 h; hits give low values | activity change, negative = inhibition, % at 57.5 µM | AID 1259415, 2018 | 410,000 tested, 4.5% active; in the data active = activity change below about -60%; inconclusive = no clear call, values can overlap the other calls; inactive = above about -39%
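Compounds were evaluated in HFFs infected with an HCMV luciferase reporter virus (MOI 1 PFU/cell). Luciferase in lysates collected 72 h post infection served as the replication measure.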
Vaccinia Venus: qHTS for Stage-Specific Inhibitors of Vaccinia Orthopoxvirus: Venus Reporter Primary qHTS; Vaccinia virus Venus reporter expression, fluorescence; 330,000 tested, 0.46% active; Potency, µM (highest dose often 36.5 µM), hits mostly inhibitors; calls by dose curve; tested in A549 cells; also: nearly all actives have a fitted effect of over 30% in size
VACV mCherry inh: qHTS for Stage-Specific Inhibitors of Vaccinia Orthopoxvirus: mCherry Reporter Primary qHTS | Vaccinia virus mCherry reporter infection, fluorescence | 310,000 tested, 0.63% active | Potency, µM (doses to about 36.5 µM), most hits filed as inhibitors; calls by dose curve; tested in A549 cells; also: nearly all actives have a fitted effect of over 35% in size
Large screens that a line does not name were inactive; ! = repeats disagree. An excerpt weighted towards active compounds, which were near 7.3% of everything screened.

O=C(c1cnc2ccc3ccccc3c2c1)c1cc(F)ccc1O	HCV inh 5.6µM, FMDV antiviral inconclusive, VACV mCherry inh inconclusive
Cc1ccc(Cn2c(SCC(=O)C(C)(C)C)nc3ccsc3c2=O)cc1	FMDV antiviral inconclusive, HCMV antiviral inconclusive (no result: HCV inh)
CC(C)CN1CCc2nc(N3CCN(C)CC3)ncc2C1	none (no result: HCV inh)
Cc1ccc(F)c(NC(=O)Nc2ccc3snnc3c2)c1	HCMV antiviral -105.9 (no result: HCV inh)
CN(C)c1ccc(/C=C(\C#N)C(=O)c2ccccc2)cc1	HCMV antiviral -62.9 (no result: Vaccinia Venus, VACV mCherry inh)
CC[C@]12c3[nH]c4ccccc4c3CCN1C(=O)C(CC(=O)NC/C=C(\C)CCC=C(C)C)C[C@@H]2C(=O)N1CCN(C(=O)c2ccco2)CC1 (stereo partly specified)	HCV inh inconclusive, FMDV antiviral inconclusive
Cc1cc(=O)n2nc(N3CCCC(C(=O)NC4CCC(C)CC4)C3)sc2n1 (stereo unspecified)	HCMV antiviral -61
CC[C@]12c3[nH]c4cc(-c5ccco5)ccc4c3CCN1C(=O)[C@@H](CC(=O)NC/C=C(\C)CCC=C(C)C)C[C@@H]2C(=O)N1CCN(C(=O)C2CC2)CC1	HCV inh 16µM, FMDV antiviral inconclusive, Vaccinia Venus inconclusive, VACV mCherry inh inconclusive
CCCCN1C(=O)C(O)(CC(=O)c2ccc(CC)cc2)c2cc(Br)ccc21 (stereo unspecified)	HCMV antiviral -78.8 (no result: HCV inh)
N#Cc1c(C(F)(F)F)cc(-c2cccs2)nc1SCC(=O)Nc1cccc(Cl)c1	none (no result: HCV inh)
Cc1ccc(S(=O)(=O)Nc2ccc3nc(N)sc3c2)cc1	HCV inh 13µM, HCMV antiviral -89 (no result: Vaccinia Venus, VACV mCherry inh)
COc1cccc(-c2cc(=O)c3ccc(OC)cc3o2)c1	none (no result: HCV inh, HCMV antiviral)
C[C@@H]1CCCCO[C@@H](CN(C)Cc2ccc(C(=O)O)cc2)[C@@H](C)CN([C@H](C)CO)C(=O)c2cc(NS(C)(=O)=O)ccc2O1	none (no result: HCV inh, FMDV antiviral, Vaccinia Venus, VACV mCherry inh)
Cc1ccc2oc(C(=O)N(Cc3ccccc3F)C3CCS(=O)(=O)C3)c(C)c2c1 (stereo unspecified)	none (no result: HCV inh)
O=C(Nc1ccc(C(=O)N2CCCCC2)cc1)C1=CSCCO1	none (no result: Vaccinia Venus, VACV mCherry inh)
CCN(CC)CCn1c(=O)n(-c2ccc(Cl)cc2)c(=O)c2c3c(sc21)CN(C)CC3	HCV inh 4µM (no result: Vaccinia Venus, VACV mCherry inh)
CCCNC(=O)C(Cc1ccc(OC)cc1)NC(=O)c1ccc(C#N)cc1 (stereo unspecified)	HCV inh 3.2µM
NC1CCc2ccccc21 (stereo unspecified)	none (no result: HCV inh, FMDV antiviral, HCMV antiviral)
COc1ccc(NC(=O)N(C)C[C@H]2Oc3c(NC(=O)c4nc5ccccc5s4)cccc3C(=O)N([C@@H](C)CO)C[C@H]2C)cc1	HCV inh inconclusive, HCMV antiviral -102.5, Vaccinia Venus inconclusive
Clc1cccc(-c2nc3ccccn3c2Nc2ccc3c(c2)OCCO3)c1	HCMV antiviral -104 (no result: HCV inh)
CC1CCCN(c2nc3c(c(=O)[nH]c(=O)n3C)n2Cc2ccccc2Cl)C1 (stereo unspecified)	HCMV antiviral -82.4, Vaccinia Venus inconclusive
CCOc1ccc(/C=C/C(=O)Nc2ccc3nc(N(CC)CC)cc(C)c3c2)cc1OC	none (no result: HCV inh)
CCc1cccc(NC(=O)Cn2nc3c4cc(F)ccc4n(Cc4cccc(C)c4)cc-3c2=O)c1	none (no result: HCV inh)
COc1ccc(OC)c(Nc2cc(-c3ccccc3)nc(N)n2)c1	HCV inh inconclusive, HCMV antiviral -90, Vaccinia Venus inconclusive, VACV mCherry inh inconclusive
Cc1cc(-c2nc3ccccc3o2)c2ccccc2n1	HCV inh 14µM (no result: Vaccinia Venus, VACV mCherry inh)
CCc1ccc(CNC(=O)C2Cc3cc(S(=O)(=O)N4CCCCCC4)ccc3N2C(C)=O)cc1 (stereo unspecified)	Vaccinia Venus inconclusive, VACV mCherry inh inconclusive (no result: HCV inh)
CN(C)CCn1c(SCc2ccccc2C#N)nc2c(sc3ccccc32)c1=O	HCMV antiviral -67.3 (no result: Vaccinia Venus, VACV mCherry inh)
Cc1cccc(Cn2c(CN3CCN(Cc4ccccc4)CC3)nc3c2c(=O)[nH]c(=O)n3C)c1	HCV inh 10µM
Cn1c(=O)c2c(-c3ccccc3)n3c(c2n(C)c1=O)C(c1cccc([N+](=O)[O-])c1)Nc1ccccc1-3 (stereo unspecified)	FMDV antiviral inconclusive (no result: HCV inh)
COCCCNC(=O)c1cnn(-c2ccccc2Cl)c1C1CCN(C(=O)OC(C)(C)C)CC1	HCMV antiviral active (no result: HCV inh)
O=C1[C@H](c2ccccc2)[C@@H](c2ccncc2)N1c1ccncc1	none (no result: HCV inh, FMDV antiviral, Vaccinia Venus, VACV mCherry inh)
CC1(C)SC(=S)N(/N=C/c2cccnc2)C1N(O)C(=O)Nc1ccccc1 (stereo unspecified)	none (no result: Vaccinia Venus, VACV mCherry inh)
COc1cc2c(c(OC)c1OC)-c1c(cc3c(c1O)OCO3)C[C@@H](C)[C@@H](C)C2	FMDV antiviral inconclusive, HCMV antiviral inconclusive, VACV mCherry inh inconclusive
O=C(O)c1ccc(N/N=C/c2ccc(-c3ccccc3Cl)o2)cc1	FMDV antiviral inconclusive, VACV mCherry inh inconclusive
Cc1ccc(C)c(N2CCN(C3(c4ccccc4)C(=O)c4ccccc4C3=O)CC2)c1	none (no result: HCV inh)
O=S(=O)(Nc1cc(S(=O)(=O)N2CCOCC2)ccc1NCC1CCCO1)c1ccc(F)cc1 (stereo unspecified)	Vaccinia Venus inconclusive, VACV mCherry inh 2.2µM

Screens (PubChem)
